High-throughput results as filed in PubChem BioAssay.
KB-3-1 cytotox: KB-3-1 parental cell cytotoxicity. KB-3-1 viability, CellTiter-Glo ATP luminescence, 72 h. Potency, µM (doses to about 46.1 µM), actives largely listed as cytotoxic. hit rate 1.4% among 400,000. AID 1347075; further: on the % scale 0 is the no-effect control and ±100 the full control effect; nearly all actives have a fitted effect of over 60% in size
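72 h, 37 °C compound treatment of KB-3-1 parental cells; CellTiter-Glo added, 10 min, luminescence read. Data corrected against DMSO-only plates and normalized before curve fitting.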
MCF10A rerep: DNA re-replication induction in MCF 10a cells | hit rate 2.9% among 350,000 | AID 624296 | MCF 10A DNA re-replication, Hoechst nuclear intensity, 48 h | Potency, µM (series often up to 46.1 µM), without a hit: at the top dose activity, positive = re-replication, actives largely listed as activators; further: % of control where 0% means no effect; nearly all actives have a fitted effect of over 50% in size
SW480 rereplic: induces DNA re-replication in SW480 colon adenocarcinoma cells | SW480 DNA re-replication, Hoechst DNA content imaging, 48 h | Potency, µM (titrated, usually from 46.1 µM), inactives show at the highest dose re-replication activation, actives largely listed as activators | hit rate 1.8% among 340,000; further: % of control where 0% means no effect; nearly all actives have a fitted effect of over 55% in size
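Readout is total intensity of Hoechst-stained nuclei, excited at 405 nm and collected at 500-530 nm. Compound treatment lasted 48 hr at 37 C in 5% CO2 before staining.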
ELG1 DNA repair: inhibitors of ELG1-dependent DNA repair in HEK293T cells | AID 504467 | Potency, µM (highest dose often 46.1 µM), without a hit: top-dose activity change, negative = inhibition, hits mostly inhibitors | hit rate 2.3% among 330,000 | HEK293T ELG1-luciferase reporter, luminescence, 16 h; DNA damage induced by 5-fluorouridine; further: on the % scale 0 is the no-effect control and ±100 the full control effect; nearly all actives have a fitted effect of over 55% in size
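DMSO vehicle served as the neutral condition. Each well held 2,000 cells given 5-fluorouridine plus compound; after 16 hr at 37 °C/5% CO2, ONE-Glo was added and luciferase measured 30 min later.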
KB-V1 cytotox: KB-V1 MDR subline cytotoxicity; KB-V1 MDR cells viability, CellTiter-Glo, 72 h; Potency, µM (series often up to 46.1 µM), hits mostly cytotoxic; hit rate 3.4% among 400,000; further: on the % scale 0 is the no-effect control and ±100 the full control effect; nearly all actives have a fitted effect of over 60% in size
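Cytotoxicity toward P-gp-expressing KB-V1 cells was determined as loss of CellTiter-Glo luminescence after 72 h at 37 degrees C. Compounds were tested in quantitative HTS format across a concentration range, with curves fitted to normalized data.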
ELG1 FLuc counter: luciferase inhibition in cell-free luciferin readout for ELG1 hits | shares compounds with ELG1 DNA repair | cell-free firefly luciferase luminescence counter-screen, ViewLux | hit rate 3% among 350 | Potency, µM (series often up to 46.1 µM), for inactives: at the highest dose activity change, negative = inhibition, usual class: inhibitors; further: on the % scale 0 is the no-effect control and ±100 the full control effect
ELG1-Luc inh: human ELG1 repair inhibition, luciferase-tagged ELG1 confirmation; HEK293T ELG1-luciferase levels, luminescence; cells co-treated with 5-fluorouridine; shares compounds with ELG1 DNA repair; AID 624248; hit rate 68% among 670; Potency, µM (series often up to 46.1 µM), without a hit: at the highest dose activity change, negative = inhibition, hits mostly inhibitors; further: on the % scale 0 is the no-effect control and ±100 the full control effect; nearly all actives have a fitted effect of over 55% in size
ELG1-Luc MMS: MMS-stimulated human ELG1 repair inhibition, confirmed | shares compounds with ELG1 DNA repair | HEK293T luciferase-tagged ELG1 level, MMS stimulated | Potency, µM (highest dose often 46.1 µM), inactives show at the top dose activity change, negative = inhibition, usual class: inhibitors | hit rate 53% among 670 | AID 624249; further: on the % scale 0 is the no-effect control and ±100 the full control effect; nearly all actives have a fitted effect of over 60% in size
ELG1 5-FU: confirmation of ELG1 repair inhibitors: viability with 5FU. AID 624250. Potency, µM (highest dose often 46.1 µM), inactives show at the top dose activity change, negative = viability loss, usual class: cytotoxic. 670 tested, under 10 active. shares compounds with ELG1 DNA repair. cell viability with 5-FU, ELG1-dependent repair;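 further: ELG1-luc HEK293T cells cotreated with 5-fluorouridine at 10 µM final; viability measured 16 h after compound addition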
ELG1 MMS viab: confirmation of ELG1 repair inhibitors: viability with MMS. shares compounds with ELG1 DNA repair. Cell viability with MMS, ELG1-dependent DNA repair. Potency, µM (titrated, usually from 46.1 µM), inactives show at the highest dose activity change, negative = viability loss, most hits filed as cytotoxic. hit rate 33% among 670. AID 624251;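 further: ELG1-luc HEK293T cells co-treated with 10 µM MMS; viability read 16 h after compound addition; on the % scale 0 is the no-effect control and ±100 the full control effect; nearly all actives have a fitted effect of over 60% in size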
Cell viab unstim: counter-screen for ELG1 repair inhibitors: unstimulated cell viability. Potency, µM (top dose mostly 45.9 µM), for inactives: at the top dose activity change, negative = loss of viability, usual class: cytotoxic. shares compounds with ELG1 DNA repair. cell viability counter-screen, unstimulated, luminescence. AID 624252. hit rate 8% among 900;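 further: compound exposure lasted 16 hours before reading; on the % scale 0 is the no-effect control and ±100 the full control effect; nearly all actives have a fitted effect of over 55% in size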
FLuc biochem: firefly luciferase inhibition counter-screen; AID 624253; Potency, µM (doses to about 57.5 µM), for inactives: at the highest dose activity, negative = inhibition, hits mostly inhibitors; purified firefly luciferase, luminescence counter-screen; shares compounds with ELG1 DNA repair; hit rate 10% among 350; further: on the % scale 0 is the no-effect control and ±100 the full control effect
* marks the source's active call; other numbers are inactive results; i = inactive; u = inconclusive; x = not tested or not shown; [ ] = dose if it differs, or a comment. In the library only some 8.2% were active in any assay of this set; here they are far more common. The call rests on the fitted dose curve; in most records, active means well fitted curve in the direction sought with a large enough effect; inconclusive means small, poorly fitted or top-dose-only effect, or another doubt; inactive means no such curve, though single readings can be large; an effect the other way counts as inactive or inconclusive. Potency means the concentration at half of the fitted maximal effect.

SMILES	KB-3-1 cytotox	MCF10A rerep	SW480 rereplic	ELG1 DNA repair	KB-V1 cytotox	ELG1-Luc inh	ELG1-Luc MMS	ELG1 5-FU	ELG1 MMS viab	Cell viab unstim	others
CCCCCCCCn1c(=O)c(C(=O)OCC)c(O)c2ccccc21	i	u	-1%	2%	i	x	x	x	x	x
Cc1ccc(C)c(N2CCN(C(=O)CCS(=O)(=O)c3ccc4c(c3)NC(=O)C(C)S4)CC2)c1 (centres undefined)	u	-15%	-10%	4.6µM*	u	13µM*	2µM*	u	2µM*	u
CCOc1ccc(C(C(=O)NCC2CCCO2)N(Cc2cccs2)C(=O)c2snc(C(N)=O)c2N)cc1 (centres undefined)	i	9%	0%	4.6µM*	u	7.9µM*	7.9µM*	-12%	u	u
O=C(NCC1CCCO1)c1[nH]c(C(F)(F)F)nc1-c1ccccc1 (centres undefined)	i	x	x	x	i	x	x	x	x	x
COC(=O)[C@]12CCCCC=C1N(Cc1ccc3c(c1)OCO3)C(=O)[C@H](CC(=O)NCc1ccccc1)C2	i	x	x	x	u	x	x	x	x	x
COc1ccc(N2CCN(C(=O)c3oc4ccccc4c3NC(=O)Cc3cccc(OC)c3)CC2)cc1	i	5%	-25%	-28%	u	x	x	x	x	x
Cc1ccc2c(c1)C/C(=C/c1ccc(N(C)C)cc1)C2=O	i	x	x	x	i	x	x	x	x	0%
CC(=O)c1cccc(NC(=O)C2CCN(c3nnc(-n4cccc4)s3)CC2)c1	u	x	x	x	i	x	x	x	x	x
CN(C(=O)c1sc2nc(N3CCOCC3)c3c(c2c1N)CCCC3)c1ccccc1	i	u	u	13µM*	i	16µM*	22µM*	u	2%	-17%	ELG1 FLuc counter=-3%;FLuc biochem=3%
Cc1ccc(NC(=O)CN2CCCC2c2cccs2)cc1S(=O)(=O)N1CCCCC1 (centres undefined)	i	u	-1%	u	i	x	x	x	x	x
Cc1oc(-c2ccc(Cl)cc2)nc1CN1CCCC(C(=O)N2CCN(C(=O)c3ccco3)CC2)C1 (centres undefined)	u	13%	2%	4.1µM*	i	14µM*	1.3µM*	-8%	1.6µM*	u
CCc1ccc(NC(=O)CSc2nc3cc(C(=O)OC)ccc3c(=O)n2Cc2ccco2)cc1	i	-182%[0.0737 µM]	17%	u	i	x	x	x	x	x
CCOc1ccccc1CNC(=O)c1ccc2nc(Cc3ccc(OC)cc3)oc2c1	i	x	x	x	i	x	x	x	x	x
COC(=O)c1ccc(NC(=O)C(=O)NCC(c2cccnc2)N2CCc3ccccc32)cc1 (centres undefined)	i	x	x	x	i	x	x	x	x	x
Cc1nnc(SCC(=O)c2cc(C)n(-c3c(C)n(C)n(-c4ccccc4)c3=O)c2C)s1	i	-9%	-1%	-12%	i	x	x	x	x	x
COc1ccc(/C=C/C(=O)O/N=C(\N)c2ccccn2)cc1OC	i	-3%	u	u	i	x	x	x	x	-9%
Fc1ccc(Nc2nc(-c3ccncc3)nc3ccccc23)cc1F	i	0%	4%	1.8µM*	i	1.4µM*	u	u	-7%	u	ELG1 FLuc counter=2%;FLuc biochem=4%
CCOC(=O)c1[nH]c2cc(OC)c(OC)cc2c1NC(=O)CN1CCN(c2ccc(OC)cc2)C(C)C1 (centres undefined)	x	x	x	1.3µM*	x	3.2µM*	36µM*	u	u	41µM*	ELG1 FLuc counter=u;FLuc biochem=-4%[115 µM]
COc1ccc(OCCN2CCN(C(=O)c3ccc(OC)cc3)CC2)cc1	u	0%	-5%	3.3µM*	u	u	7.1µM*	-4%	7.9µM*	-22%
O=C(NCCS(=O)(=O)N1CCN(c2ccccc2F)CC1)c1cccc(Br)c1	i	3%	4%	-5%	i	x	x	x	x	x
COc1cc(OC)c(-c2nn3c(-c4cc(C)[nH]n4)nnc3s2)cc1OC	i	x	x	x	u	x	x	x	x	x
Cc1ccc(C(=O)CCC(=O)OCC(=O)NNC(=O)c2ccccc2Cl)cc1	i	-1%	-29%	7%	i	x	x	x	x	x
COc1ccc(N2CCN(C(=O)CCn3c(=O)[nH]c4cc(OC)c(OC)cc4c3=O)CC2)cc1	i	x	x	x	i	x	x	x	x	x
COc1ccc(C2Nc3ccccc3C(=O)N2Cc2ccco2)cc1 (centres undefined)	i	x	x	x	i	x	x	x	x	x
Cn1ccnc1C(=O)c1cc(SCC(=O)NC2CC2)nc2ccccc12	i	0%	-4%	u	i	x	x	x	x	x
CCOC(=O)COc1cc(N2C(=O)CSCC2=O)c(Cl)cc1Cl	i	-7%	-1%	-1%	i	x	x	x	x	x
O=S(=O)(c1cccs1)N1CCN(c2ccc(O)cc2)CC1	i	u	u	1.6µM*	i	-1%	25µM*	5%	u	u
O=C(COC(=O)c1ccc(Cl)c([N+](=O)[O-])c1)NC1CCCC1	i	10%	-2%	3%	i	x	x	x	x	x
